# According to article PMC7862700, “An all-to-all approach to the identification of sequence-specific readers for epigenetic DNA modifications on cytosine”:
# Assays:
# Test in all cases: DAPPL (digital affinity profiling via proximity ligation, sequencing); 10 mM Tris-HCl pH 7.5, 50 mM NaCl, 1 mM DTT, 4% glycerol, room temperature, 30 min; GST-TFs on glutathione beads, 16-mer random dsDNA library, 0.1% formaldehyde crosslink after washing; high values mean tight binding
# Details in all cases: protein: recombinant; tags: N-terminal GST; dsDNA, one strand shown
# [1] = molecular target: T1, FLI1 (Homo sapiens, UniProt Q01543 1-452)
# T1 sequence: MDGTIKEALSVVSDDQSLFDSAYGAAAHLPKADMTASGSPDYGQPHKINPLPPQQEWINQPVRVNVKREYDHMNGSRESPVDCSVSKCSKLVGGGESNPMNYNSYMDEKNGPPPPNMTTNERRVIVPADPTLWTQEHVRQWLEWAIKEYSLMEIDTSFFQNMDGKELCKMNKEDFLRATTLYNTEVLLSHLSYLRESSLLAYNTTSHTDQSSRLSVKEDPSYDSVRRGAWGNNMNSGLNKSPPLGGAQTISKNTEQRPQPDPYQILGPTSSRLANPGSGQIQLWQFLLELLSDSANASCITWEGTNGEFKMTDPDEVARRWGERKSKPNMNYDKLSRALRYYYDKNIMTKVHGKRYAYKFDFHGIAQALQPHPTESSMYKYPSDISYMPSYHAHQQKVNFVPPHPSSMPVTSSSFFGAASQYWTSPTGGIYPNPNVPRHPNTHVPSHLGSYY
# How it was run: (§1)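 Sequencing on an Illumina NextSeq500 followed washing, crosslinking with 0.1% formaldehyde, proximity ligation (BsaI/T4 ligase, 1 h, 37 °C) and PCR amplification of pools that had been incubated for 30 min at room temperature with 200 nmole of a random double-stranded 16-mer DNA library in Tris/NaCl/DTT/glycerol buffer. Each pool held DNA-barcoded human transcription factors, expressed in yeast as GST fusions and captured on glutathione beads, plus a tag-only sample. Binding signal is a hexamer's read frequency for a factor divided by its frequency in the tag-only sample.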
# [2] = molecular target: T2, ERG (Homo sapiens, UniProt P11308 1-479)
# T2 sequence: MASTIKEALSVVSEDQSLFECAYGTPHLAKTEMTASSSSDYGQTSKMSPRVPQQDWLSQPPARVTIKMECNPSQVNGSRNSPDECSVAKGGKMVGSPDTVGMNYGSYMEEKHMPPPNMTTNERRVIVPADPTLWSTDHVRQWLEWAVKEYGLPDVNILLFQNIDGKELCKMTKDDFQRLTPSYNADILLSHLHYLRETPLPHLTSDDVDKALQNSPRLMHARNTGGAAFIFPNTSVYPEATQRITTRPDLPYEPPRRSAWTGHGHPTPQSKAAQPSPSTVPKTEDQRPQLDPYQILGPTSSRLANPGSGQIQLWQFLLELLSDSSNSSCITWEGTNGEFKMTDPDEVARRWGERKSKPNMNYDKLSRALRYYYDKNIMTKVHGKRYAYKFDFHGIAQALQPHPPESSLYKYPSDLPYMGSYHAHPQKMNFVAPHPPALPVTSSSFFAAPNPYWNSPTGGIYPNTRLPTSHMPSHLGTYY
# How it was run: as §1
# [3] = molecular target: SPI1 (Homo sapiens, UniProt P17947 1-270)
# How it was run: as §1
# [4] = molecular target: T3, ELK3 (Homo sapiens, UniProt P41970 1-407)
# T3 sequence: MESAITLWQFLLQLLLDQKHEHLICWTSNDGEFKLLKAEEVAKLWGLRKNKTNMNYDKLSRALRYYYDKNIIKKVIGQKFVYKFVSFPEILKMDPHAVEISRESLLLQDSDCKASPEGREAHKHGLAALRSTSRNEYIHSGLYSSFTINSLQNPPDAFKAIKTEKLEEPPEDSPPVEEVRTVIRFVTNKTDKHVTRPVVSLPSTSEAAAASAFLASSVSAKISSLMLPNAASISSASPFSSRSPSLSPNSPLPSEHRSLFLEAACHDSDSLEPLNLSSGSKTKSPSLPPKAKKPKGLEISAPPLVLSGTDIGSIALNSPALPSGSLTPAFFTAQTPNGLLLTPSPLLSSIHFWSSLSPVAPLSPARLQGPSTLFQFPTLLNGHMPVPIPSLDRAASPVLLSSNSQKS
# How it was run: as §1
# [5] = molecular target: T4, SPIC (Homo sapiens, UniProt Q8N5J4 1-248)
# T4 sequence: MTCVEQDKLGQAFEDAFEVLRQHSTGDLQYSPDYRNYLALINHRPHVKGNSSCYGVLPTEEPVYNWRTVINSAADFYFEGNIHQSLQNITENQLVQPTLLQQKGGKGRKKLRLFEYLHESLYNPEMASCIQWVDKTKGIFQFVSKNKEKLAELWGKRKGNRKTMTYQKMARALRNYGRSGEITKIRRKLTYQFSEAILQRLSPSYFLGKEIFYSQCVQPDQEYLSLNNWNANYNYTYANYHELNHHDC
# How it was run: as §1
# [6] = molecular target: ELF4 (Homo sapiens, UniProt Q99607 1-663)
# Chain of ELF4 (Q99607 whole entry): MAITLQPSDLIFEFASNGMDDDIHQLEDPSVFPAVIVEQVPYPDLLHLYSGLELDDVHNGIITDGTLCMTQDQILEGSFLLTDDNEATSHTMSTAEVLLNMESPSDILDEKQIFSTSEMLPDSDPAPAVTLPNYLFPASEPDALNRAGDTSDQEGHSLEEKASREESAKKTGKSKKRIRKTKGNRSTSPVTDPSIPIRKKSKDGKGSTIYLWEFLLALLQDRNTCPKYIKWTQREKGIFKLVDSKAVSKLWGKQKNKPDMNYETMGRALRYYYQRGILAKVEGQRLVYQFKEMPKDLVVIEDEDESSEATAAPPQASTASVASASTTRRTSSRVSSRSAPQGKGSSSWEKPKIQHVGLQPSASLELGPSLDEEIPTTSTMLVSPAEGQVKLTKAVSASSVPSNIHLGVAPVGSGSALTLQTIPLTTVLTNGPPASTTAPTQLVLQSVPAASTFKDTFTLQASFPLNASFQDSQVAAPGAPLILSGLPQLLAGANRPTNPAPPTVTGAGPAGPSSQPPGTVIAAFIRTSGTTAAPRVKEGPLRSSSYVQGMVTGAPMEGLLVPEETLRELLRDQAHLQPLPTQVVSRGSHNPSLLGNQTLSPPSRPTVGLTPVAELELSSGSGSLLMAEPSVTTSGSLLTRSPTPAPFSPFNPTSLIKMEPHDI
# How it was run: as §1
# [7] = molecular target: T5, ELF3 (Homo sapiens, UniProt P78545 1-371)
# T5 sequence: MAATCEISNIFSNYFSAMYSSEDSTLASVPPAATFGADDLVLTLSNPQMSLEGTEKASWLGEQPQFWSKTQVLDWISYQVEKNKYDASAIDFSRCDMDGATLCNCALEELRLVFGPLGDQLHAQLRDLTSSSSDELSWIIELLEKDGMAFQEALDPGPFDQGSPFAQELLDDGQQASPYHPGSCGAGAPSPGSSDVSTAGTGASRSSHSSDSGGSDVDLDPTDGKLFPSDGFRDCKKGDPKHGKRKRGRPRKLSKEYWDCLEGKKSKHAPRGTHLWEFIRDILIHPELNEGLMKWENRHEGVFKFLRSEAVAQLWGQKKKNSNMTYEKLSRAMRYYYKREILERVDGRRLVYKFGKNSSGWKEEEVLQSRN
# How it was run: as §1
# [8] = molecular target: ETV1 (Homo sapiens, UniProt P50549 1-477)
# Chain of ETV1 (P50549 whole entry): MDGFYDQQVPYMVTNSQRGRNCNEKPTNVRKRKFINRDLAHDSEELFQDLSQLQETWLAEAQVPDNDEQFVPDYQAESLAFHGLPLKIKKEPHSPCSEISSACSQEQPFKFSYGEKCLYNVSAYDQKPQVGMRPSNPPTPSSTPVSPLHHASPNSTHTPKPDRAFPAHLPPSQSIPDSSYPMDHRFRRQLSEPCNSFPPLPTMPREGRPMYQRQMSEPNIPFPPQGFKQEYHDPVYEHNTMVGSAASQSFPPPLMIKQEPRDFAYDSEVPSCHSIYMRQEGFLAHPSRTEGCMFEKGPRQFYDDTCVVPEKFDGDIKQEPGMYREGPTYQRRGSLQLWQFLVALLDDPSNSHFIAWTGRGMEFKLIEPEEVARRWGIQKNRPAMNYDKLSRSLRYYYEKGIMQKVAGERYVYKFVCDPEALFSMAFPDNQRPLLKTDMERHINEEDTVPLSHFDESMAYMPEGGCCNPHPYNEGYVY
# How it was run: as §1
# [9] = molecular target: T6, ETV3L (Homo sapiens, UniProt Q6ZN32 1-361)
# T6 sequence: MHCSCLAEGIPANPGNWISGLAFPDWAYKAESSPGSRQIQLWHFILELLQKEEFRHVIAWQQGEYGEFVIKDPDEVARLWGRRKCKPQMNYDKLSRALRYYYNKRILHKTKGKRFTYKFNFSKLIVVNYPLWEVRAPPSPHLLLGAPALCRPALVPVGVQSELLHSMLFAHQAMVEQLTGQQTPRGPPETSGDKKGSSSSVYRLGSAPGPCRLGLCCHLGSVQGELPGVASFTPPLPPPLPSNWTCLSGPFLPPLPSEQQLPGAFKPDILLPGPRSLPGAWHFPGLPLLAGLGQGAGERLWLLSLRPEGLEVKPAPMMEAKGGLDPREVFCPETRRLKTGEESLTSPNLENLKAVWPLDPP
# How it was run: as §1
# [10] = molecular target: T7, ETS2 (Homo sapiens, UniProt P15036 1-469)
# T7 sequence: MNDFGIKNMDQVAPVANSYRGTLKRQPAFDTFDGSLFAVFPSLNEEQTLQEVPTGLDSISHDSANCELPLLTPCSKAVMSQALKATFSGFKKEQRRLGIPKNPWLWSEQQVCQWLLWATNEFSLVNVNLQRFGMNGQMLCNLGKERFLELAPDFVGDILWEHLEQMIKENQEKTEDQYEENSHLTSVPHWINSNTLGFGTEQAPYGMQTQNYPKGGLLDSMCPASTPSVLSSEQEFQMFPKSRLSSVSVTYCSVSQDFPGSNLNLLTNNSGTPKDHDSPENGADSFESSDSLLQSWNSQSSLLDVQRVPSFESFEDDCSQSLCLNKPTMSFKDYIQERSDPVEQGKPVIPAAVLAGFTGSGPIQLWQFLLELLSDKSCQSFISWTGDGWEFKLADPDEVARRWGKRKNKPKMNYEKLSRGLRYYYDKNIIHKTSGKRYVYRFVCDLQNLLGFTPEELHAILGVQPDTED
# How it was run: as §1
# [11] = molecular target: T8, SPDEF (Homo sapiens, UniProt O95238 1-335)
# T8 sequence: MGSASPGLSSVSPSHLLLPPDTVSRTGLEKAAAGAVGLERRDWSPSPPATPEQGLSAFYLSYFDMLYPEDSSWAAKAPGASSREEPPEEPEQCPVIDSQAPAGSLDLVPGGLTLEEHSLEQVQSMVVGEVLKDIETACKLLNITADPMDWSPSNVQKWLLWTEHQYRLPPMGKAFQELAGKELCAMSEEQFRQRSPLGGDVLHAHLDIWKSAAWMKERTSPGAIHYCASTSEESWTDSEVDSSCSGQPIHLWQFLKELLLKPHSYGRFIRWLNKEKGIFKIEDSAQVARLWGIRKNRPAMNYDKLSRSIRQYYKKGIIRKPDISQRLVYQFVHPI
# How it was run: as §1
# [12] = molecular target: T9, ELF5 (Homo sapiens, UniProt Q9UKW6-2 1-255)
# T9 sequence: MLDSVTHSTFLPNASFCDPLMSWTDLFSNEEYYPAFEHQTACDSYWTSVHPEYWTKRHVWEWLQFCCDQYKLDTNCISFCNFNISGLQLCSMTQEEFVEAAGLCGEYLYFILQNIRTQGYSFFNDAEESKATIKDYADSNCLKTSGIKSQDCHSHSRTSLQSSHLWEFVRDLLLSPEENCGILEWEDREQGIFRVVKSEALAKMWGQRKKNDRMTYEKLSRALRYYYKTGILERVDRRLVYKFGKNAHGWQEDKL
# How it was run: as §1
# [13] = molecular target: T10, ETV3 (Homo sapiens, UniProt P41162-2 1-143)
# T10 sequence: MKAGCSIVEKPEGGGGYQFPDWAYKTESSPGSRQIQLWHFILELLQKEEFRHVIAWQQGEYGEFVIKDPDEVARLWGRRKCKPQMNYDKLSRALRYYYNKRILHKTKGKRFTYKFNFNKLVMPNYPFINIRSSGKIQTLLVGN
# How it was run: as §1
sequence,measurement,setting,value
GATACA,binding signal,[1],"1.03 fold enrichment (6-mer frequency, TF over GST control)"
same,binding signal,[2],"1.03 fold enrichment (6-mer frequency, TF over GST control)"
same,binding signal,[3],"1.01 fold enrichment (6-mer frequency, TF over GST control)"
same,binding signal,[4],"1.03 fold enrichment (6-mer frequency, TF over GST control)"
same,binding signal,[5],"1.07 fold enrichment (6-mer frequency, TF over GST control)"
same,binding signal,[6],"1.08 fold enrichment (6-mer frequency, TF over GST control)"
same,binding signal,[7],"1.08 fold enrichment (6-mer frequency, TF over GST control)"
same,binding signal,[8],"1.06 fold enrichment (6-mer frequency, TF over GST control)"
same,binding signal,[9],"1.05 fold enrichment (6-mer frequency, TF over GST control)"
same,binding signal,[10],"1.05 fold enrichment (6-mer frequency, TF over GST control)"
same,binding signal,[11],"1.24 fold enrichment (6-mer frequency, TF over GST control)"
same,binding signal,[12],"1 fold enrichment (6-mer frequency, TF over GST control)"
same,binding signal,[13],"1.01 fold enrichment (6-mer frequency, TF over GST control)"
